Screening data from PubChem.
An excerpt weighted towards active compounds, which were near 3.5% of everything screened.
GPR151 ag: activators of human GPR151; Q8TDV0; PathHunter beta-arrestin GPR151 cells, luminescence; activation, % at 11.2 µM; 650,000 tested, 1% active; AID 1508602; in the data active = activation above about 4.9%;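 note: 0% = median of compound wells and 100% = cells with positive control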
MITF inh: inhibitors of human MITF | O75030 | AlphaScreen MITF homodimerization, bead proximity signal | inhibition, % at 2.6 µM | 650,000 tested, 0.91% active; in the data active = inhibition above about 50%;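 note: 0% = vehicle wells with protein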
Target sequence (O75030 whole entry, looked up): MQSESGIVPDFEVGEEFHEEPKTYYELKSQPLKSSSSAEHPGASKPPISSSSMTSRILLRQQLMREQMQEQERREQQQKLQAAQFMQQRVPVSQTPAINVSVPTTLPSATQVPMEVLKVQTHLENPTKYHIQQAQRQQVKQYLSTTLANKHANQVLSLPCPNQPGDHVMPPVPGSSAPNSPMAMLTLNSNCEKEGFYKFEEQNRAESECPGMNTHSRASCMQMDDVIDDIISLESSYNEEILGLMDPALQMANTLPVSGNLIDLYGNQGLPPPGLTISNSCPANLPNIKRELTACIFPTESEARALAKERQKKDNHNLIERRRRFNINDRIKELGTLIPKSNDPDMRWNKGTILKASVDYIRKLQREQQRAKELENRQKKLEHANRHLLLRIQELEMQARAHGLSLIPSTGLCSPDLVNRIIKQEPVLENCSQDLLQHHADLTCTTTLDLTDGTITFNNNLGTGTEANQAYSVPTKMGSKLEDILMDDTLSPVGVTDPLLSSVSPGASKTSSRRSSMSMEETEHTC
FBW7 activator: human FBW7 E3 ligase activation, primary screen | Q969H0 | AlphaScreen FBW7–phospho-cyclin E peptide binding, activator screen | normalized activity (activation), % at 26.1 µM | 650,000 tested, 0.13% active; in the data active = normalized activity above about 1.9%;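 note: purified mutant Fbw7 with reduced substrate affinity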
TEAD-YAP inh: TEAD-YAP interaction inhibition | HEK-TIYL cells, TEAD-Gal4/YAP UAS-luciferase luminescence | inhibition, % at 9.12 µM | 640,000 tested, 1.4% active | AID 1259422; in the data active = inhibition above about 32%;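 note: 0% = median of test compound wells and 100% = reference inhibitor wells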
* hit, by the source's call.

SMILES	GPR151 ag	MITF inh	FBW7 activator	TEAD-YAP inh
CC(C)(C)c1ccc(C(=O)N2CCCCCC2=O)cc1	-0.7	-6.8	-0.1	55.2*
O=C(Nc1ccc2oc(-c3ccc(Cl)cc3Cl)nc2c1)c1cccc(Cl)c1	-0.8	12.6	0.2	-4.7
O=C(Nc1cccc([N+](=O)[O-])c1)c1ccc(Br)c(S(=O)(=O)Nc2ccc(Br)cc2)c1	1.2	-2.6	0.1	3.3
FC(F)(F)c1cccc(-c2cnc3ccc(NCCCN4CCOCC4)nn23)c1	0.3	6.8	1.9*	15.6
NC(=O)C1(N2CCCCC2)CCN(C(=O)c2ccc3c(=O)n(Cc4ccc5c(c4)OCO5)c(=S)[nH]c3c2)CC1	0.1	-10.9	0.0	3.4
CCCCNC(=O)CC(NS(=O)(=O)c1ccc(Br)cc1)c1cccs1 (stereo unspecified)	0.0	6.9	0.3	7.0
CCCCOc1ccc(C(=O)NCc2nnc(SCC(=O)N3CCc4ccccc43)n2-c2cc(OC)ccc2OC)cc1	-1.2	-12.9	0.0	-0.7
COc1cccc(C2Nc3ccc(C(=O)c4ccccc4)cc3NC3=C2C(=O)CCC3)c1 (stereo unspecified)	1.0	-1.9	0.1	60.0*
CC1CCCN(c2cc(NCCO)c3c4c(onc24)-c2ccccc2C3=O)C1 (stereo unspecified)	-1.5	25.7	-0.5	33.7*
Cc1ccc(Nc2c([N+](=O)[O-])sc3ccccc23)cc1	0.0	29.5	-0.5	48.4*
CCOC(=O)c1c(NC(=O)CSc2nc(C)cc(C(F)(F)F)n2)sc2c1CCCCC2	3.0	3.3	-0.1	11.4
COc1ccc(C2CC(=O)c3cnc(NC(=O)c4ccc(F)cc4)nc3C2)cc1 (stereo unspecified)	-0.2	0.6	0.0	9.5
Cc1nnc(N(C(=O)c2cnccn2)c2ccccc2)s1	-2.1	-2.2	-0.2	61.7*
CN1C2CCC1/C(=C\c1ccco1)C(=O)/C2=C\c1ccco1	-0.7	54.3*	-0.1	4.5
O=C(O)c1ccccc1Nc1cccc(OCc2ccc3ccccc3n2)c1	0.2	11.6	-0.1	45.7*
CCCCCC(=O)NNC(=O)c1ccc(Cl)cc1	1.8	6.1	0.0	-2.3
O=C(O)c1nccnc1C(=O)Nc1ccc(Cl)c(C(F)(F)F)c1	-2.7	5.5	0.2	1.1
Cc1cnc(NC(=O)CN2CCN(c3ccccn3)CC2)s1	-0.6	10.7	0.2	65.2*
Cc1oc(-c2ccccc2Cl)nc1CSCC(=O)NC1CCCC1	1.9	6.3	0.0	-3.8
c1csc(C(c2nnnn2C2CCCCC2)N2CCN3CCCC3C2)c1 (stereo unspecified)	-2.0	18.8	0.4	62.5*
COc1ccc(OC)c(Nc2c(-c3ccc(C)c(C)c3)c(=O)c2=O)c1	0.8	4.4	-0.2	18.9
c1cncc(CNc2nc(Nc3ccc(-n4ccnc4)cc3)nc3c2ncn3-c2ccsc2)c1	-0.2	6.0	0.1	55.3*
CCOc1ccc(/C=N/NC(=O)/C(=C/c2ccccc2O)NC(=O)c2ccccc2)cc1	-7.7	31.4	0.0	88.5*
Cc1ccc(-n2c(SCc3cccc(C)c3)nc3[nH]ncc3c2=O)cc1	0.1	18.9	0.6	4.2
O=C1OC2(CCCC2)OC(=O)C1=Cc1ccc(-c2ccc([N+](=O)[O-])cc2)o1	-0.6	17.1	-0.1	-0.7
SMILES	GPR151 ag	MITF inh	FBW7 activator	TEAD-YAP inh
COc1ccccc1NC(=O)c1cnc(Nc2ccccc2OC)c2ccccc12	1.2	-5.4	0.6	44.9*
Cc1cc2cc3c(cc2nc1SCc1ccccn1)OCO3	0.8	5.0	-0.1	-5.3
Cc1ccc(Nc2nc(-c3ccccc3F)nc3ccccc23)cc1	-0.7	5.0	0.0	-8.9
Cc1ccc(C(Nc2cccc(C)n2)c2ccc3cccnc3c2O)cc1 (stereo unspecified)	-0.4	6.3	-1.0	76.4*
COc1cc(CNC(=O)c2ccc3ccccc3n2)cc(OC)c1OC	-0.1	-0.1	-0.1	44.7*
Cc1ccc(/C=C2/SC(=S)N(Cc3cccnc3)C2=O)cc1	-0.4	2.3	-0.1	4.0
COc1cccc(S(=O)(=O)Nc2ccc3c(c2)OCCO3)c1	0.3	1.2	-0.1	32.7*
CCNc1cc(N2CCN(CC)CC2)c2noc3c2c1C(=O)c1ccccc1-3	-0.1	61.1*	-1.1	21.5
O=C(NC1CCCCCC1)c1cccc2[nH]ncc12	-5.2	4.9	0.0	84.3*
CCCNc1nc(Nc2nc3ccccc3n2C)nc2c1ncn2-c1ccccc1	3.9	-48.8	-0.2	54.6*
COc1cc(Br)cc(/C=N/NC(=O)c2ccccc2)c1O	-0.9	8.6	-0.2	71.5*
Cc1ccc(/C=C2\SC(=S)N(CCCC(=O)Nc3cccnc3)C2=O)cc1	1.2	-2.0	-0.2	33.6*
COc1ccc(NC(=O)CC(c2ccccc2)c2ccccc2)cn1	-2.0	10.9	0.5	-12.0
Cc1nc(NC(C)c2ccccc2)cc(-c2ccccn2)n1 (stereo unspecified)	-0.4	25.9	-0.1	36.1*
Cc1cc(C)c2nc3n(c2c1)C(=O)CS3	1.7	-2.3	0.0	3.8
CCOC(=O)COc1ccc2c(=O)c(-c3ccc(OC)cc3)c(C)oc2c1	2.9	-4.5	0.0	3.4
O=C1NC(=O)N(c2ccccc2)C(=O)/C1=C\c1ccc(I)o1	0.6	74.4*	-0.4	-2.7
COc1ccc(C(=O)OCCCC(=O)c2ccc(F)cc2)c(OC)c1	2.1	6.2	0.0	-0.4
O=C(Nc1c2c(nn1-c1ccc(Cl)cc1)CS(=O)(=O)C2)c1ccc(Br)o1	-2.3	19.3	0.8	-2.5
CC(Nc1ncnc2sccc12)c1ccccc1 (stereo unspecified)	3.0	-4.0	-0.1	53.0*
CC(=O)Nc1ccc(Nc2nc(-c3ccccc3)nc3c2ncn3-c2ccsc2)cc1	0.3	-13.4	0.3	37.0*
NC(=O)c1ccc2c(c1)CC(c1nc3ccc(-c4ccnc(N)n4)cc3[nH]1)CO2 (stereo unspecified)	-0.1	31.3	1.0	1.3
CC1=NN(C(N)=S)C(=O)C1N=Nc1ccccc1O (stereo unspecified)	-0.1	58.0*	-2.5	-15.8
Cc1ccc(C(Nc2cc(Cl)ncn2)C(F)(F)F)cc1 (stereo unspecified)	1.5	2.5	0.8	33.7*
CCN(Cc1ccccc1)S(=O)(=O)c1cc(C(=O)Nc2ccc(Cl)c(Cl)c2)ccc1F	1.1	11.8	0.3	54.9*
Cc1cccc(Nc2cc(N3CCCCC3)c3noc4c3c2C(=O)c2ccccc2-4)c1	0.2	51.9*	-0.2	11.0
Clc1nc(NCc2ccccc2)nc(Nc2ccccc2)n1	-1.9	19.7	0.2	9.2
c1cncc(CNc2ncnc3nc(Nc4ccc5ncccc5c4)[nH]c23)c1	-1.8	-2.6	-0.2	37.7*
O=C(Nc1ccc(Cl)cc1Cl)c1cc(F)ccc1[N+](=O)[O-]	-1.8	4.1	0.3	76.1*
COC(=O)c1ccc(C(=O)OC)c(NC(=O)CC(C)c2ccccc2)c1 (stereo unspecified)	3.3	-7.2	0.2	-1.4
